# Assay results: PubChem BioAssay (Tox21)
# Results filed as inconclusive are left out. Unmarked numbers belong to inactive results. Calls of active or inactive are those of the source. Calls follow the shape of the dose curve; as a rule, active = well fitted inhibition curve with a large enough effect in the signal ratio in the repeat runs (not every such curve was filed as active); inconclusive = weak or mixed curves; inactive = flat fitted curve, though single readings scatter; the % refers to the signal ratio.
# Target: Progesterone receptor (Homo sapiens) (UniProt P06401)
# Sequence (P06401 whole entry, looked up): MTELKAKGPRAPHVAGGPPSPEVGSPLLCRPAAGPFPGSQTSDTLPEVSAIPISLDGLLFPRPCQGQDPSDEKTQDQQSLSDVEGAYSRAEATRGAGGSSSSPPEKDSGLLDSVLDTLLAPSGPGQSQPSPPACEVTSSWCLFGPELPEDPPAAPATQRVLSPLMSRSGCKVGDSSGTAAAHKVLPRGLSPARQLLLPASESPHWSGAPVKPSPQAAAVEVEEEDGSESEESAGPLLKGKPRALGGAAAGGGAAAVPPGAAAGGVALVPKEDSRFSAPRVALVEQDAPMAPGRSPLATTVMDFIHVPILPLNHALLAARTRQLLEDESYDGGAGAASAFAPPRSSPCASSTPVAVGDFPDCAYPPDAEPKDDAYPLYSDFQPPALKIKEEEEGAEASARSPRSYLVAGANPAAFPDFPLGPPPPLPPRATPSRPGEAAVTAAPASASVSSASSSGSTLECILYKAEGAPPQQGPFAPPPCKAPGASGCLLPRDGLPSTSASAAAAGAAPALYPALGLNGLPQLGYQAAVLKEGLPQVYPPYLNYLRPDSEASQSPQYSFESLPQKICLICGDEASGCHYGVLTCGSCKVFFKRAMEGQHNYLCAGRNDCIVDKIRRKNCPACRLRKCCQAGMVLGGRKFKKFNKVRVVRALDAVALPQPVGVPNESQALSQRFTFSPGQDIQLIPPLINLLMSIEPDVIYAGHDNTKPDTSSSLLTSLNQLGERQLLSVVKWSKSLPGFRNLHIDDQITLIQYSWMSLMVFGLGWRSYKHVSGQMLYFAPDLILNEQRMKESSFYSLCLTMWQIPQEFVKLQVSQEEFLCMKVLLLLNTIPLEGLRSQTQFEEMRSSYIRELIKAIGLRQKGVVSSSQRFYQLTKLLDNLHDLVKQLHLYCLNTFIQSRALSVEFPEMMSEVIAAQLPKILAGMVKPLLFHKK
# Assay: qHTS assay to identify small molecule antagonists of the progesterone receptor (PR) signaling pathway (AID 1346795)
# Conditions: PR-UAS-bla HEK293T, beta-lactamase FRET ratio, 16 h; series mostly up to 92.4 µM; activity change, negative = inhibition: at the top concentration
# From the text: National Center for Advancing Translational Sciences [NCATS]
# NIH Chemical Genomics Center [NCGC]
# U.S. Environmental Protection Agency [EPA]
# National Institutes of Environmental Health Sciences [NIEHS]
# National Toxicology Program [NTP]
# U.S. Food and Drug Administration [FDA]
# Progesterone receptor (PR), a nuclear hormone receptor, plays an important role in development, metabolic homeostasis and reproduction. […] Endocrine disrupting chemicals (EDCs) and their interactions with steroid hormone receptors like PR causes disruption of normal endocrine function. To identify the compounds that inhibit PR signaling, a PR-UAS-bla GripTite cell line i.e. PR-UAS-bla HEK293T (Invitrogen, Carlsbad, CA, USA) containing a beta-lactamase reporter gene under the control of an Upstream Activator Sequence (UAS) was used to screen Tox21 10K compound library.
# Tox21 Assay Protocol Summary:
# PR-UAS-bla HEK293T cells were dispensed at 3,000 cells/4 uL of assay medium containing 2% charcoal stripped FBS per well into black wall/clear-bottom 1536-well plates using a Multidrop Combi (ThermoFisher Scientific, Waltham, MA) dispenser. After the assay plates were incubated at a 37C and 5% CO2 for 6 hr, 23 nL of compounds dissolved in DMSO, positive controls or DMSO only was transferred to the assay plate by a Pintool station (Kalypsys, San Diego, CA), followed by addition of 1 uL (1nM as final concentration) of Promegestone (R5020) in assay medium using a BioRAPTR FRD (Flying Reagent Dispenser, Aurora Discovery, San Diego, CA). The plates were incubated at 37C and 5% CO2 for 16 hr. Then 1 uL of LiveBLAzer B/G FRET substrate was added using a FRD. After the plates were incubated at room temperature for 2 hours, fluorescence intensity was measured by an Envision plate reader (PerkinElmer, Shelton, CT).
# % is scaled to controls: 0 for no effect and ±100 for the full control effect; potency is read from the fitted curve at half-maximal effect.
SMILES,Potency,"activity change, negative = inhibition"
COP(=O)(OC)O/C(=C/Cl)c1cc(Cl)c(Cl)cc1Cl,14.5 µM (active),–
CC(C)(OO)c1ccccc1,–,12.7%
Nc1nc(N)nc(N)n1,–,15.3%
CCOP(=S)(Oc1ccc([N+](=O)[O-])cc1)c1ccccc1 (stereo not given),2.17 µM (active),–
CCOP(=O)(OCC)SCCSCC,inactive,–
CCCCc1c(C)nc(NCC)nc1OS(=O)(=O)N(C)C,27.3 µM (active),–
CCOc1ccc(C(C)(C)COCc2cccc(Oc3ccccc3)c2)cc1,–,-12.1%
O=C(O)C(F)(F)C(F)(F)C(F)(F)C(F)(F)C(F)(F)C(F)(F)C(F)(F)C(F)(F)C(F)(F)C(F)(F)F,–,9%
O=C1CN=C(c2ccccc2)c2cc(Cl)ccc2N1CC1CC1,11.4 µM (active),–
CC(=O)[C@H]1CC[C@H]2[C@@H]3CC[C@H]4C[C@](C)(O)CC[C@]4(C)[C@H]3CC[C@]12C,–,-18.3% [at 42.5 µM]
CCCCN(N=O)C(=N)N[N+](=O)[O-],–,-1.81%
O=C(OC1CCCCC1)c1ccccc1C(=O)OC1CCCCC1,16.2 µM (active),–
C=CCCl,–,-5.99%
NCC(CC(=O)O)c1ccc(Cl)cc1 (stereo not given),–,7.47% [at 0.348 µM]
c1ccc(CN2CCNCC2)cc1,–,10.6% [at 238 µM]
CCOC(=O)COc1cc(-c2nn(C)c(OC(F)F)c2Cl)c(F)cc1Cl,–,4.27%
N#CCC#N,–,1.84%
[CH3][Sn]([CH3])([Cl])[Cl],–,0.15%
CCCCCCCCCCOC(=O)c1ccccc1C(=O)OCCCCCCCCCC,–,3.07%
CCCCN=C=O,–,5.81%

SMILES,Potency,"activity change, negative = inhibition"
ClCc1cccc(Cl)c1,–,-2.22% [at 42.5 µM]
NC(=O)C(Cl)(Cl)Cl,–,5.43%
CCBr,–,-11.3%
O=[N+]([O-])c1ccc(F)c([N+](=O)[O-])c1,–,-13.9%
Clc1cccc2ccccc12,–,2.09%
ClC=C(Cl)Cl,–,-0.128%
C[C@]12CC[C@H]3[C@@H](CCC4=CC(=O)CC[C@@H]43)[C@@H]1CC[C@@H]2OC(=O)CCC1CCCCC1,–,-5.63% [at 42.5 µM]
O=[N+]([O-])C(Br)(CO)CO,–,0.735%
Cc1ccccc1CCl,–,4.6%
COc1c(C(C)(C)C)cc([N+](=O)[O-])c(C)c1[N+](=O)[O-],–,-3.65%
N#CCc1ccccc1,–,7.06%
CCOC(=O)C(Cl)C(C)=O (stereo not given),–,3.43%
O=C(CBr)Nc1ccc(Cl)cc1C(=O)c1ccccc1F,21.1 µM (active),–
COc1cc(CC(C)N)cc2c1OCO2 (stereo not given),–,3.57%
CCOP(O)OCC,–,1.21%
CCOP(=O)(OCC)O/C(=C/Cl)c1ccc(Cl)cc1Cl,10.9 µM (active),–
O=Cc1ccc2c(c1)OCO2,–,3.58%
Clc1cccc(SC2CCNCC2)n1,–,4.88% [at 42.5 µM]
COC(=O)C(Br)CBr (stereo not given),–,8.3%
NCCCNCCCN,–,-1.16%
